Test results from PubChem BioAssay AID2650 (Broad Institute, 2010).
Among all 320,000 compounds or so, about 320 (0.1%) were called active. This excerpt belongs to a sample that is enriched for actives. A number with no mark means an inactive call.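 The calls were made as follows: active = more than half of replicates show inhibition above 20%; inconclusive = some but at most half of replicates above 20% inhibition; inactive = no replicate shows inhibition above 20%.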

target: Glycogen synthase kinase-3 alpha (Homo sapiens) (UniProt P49840); experiment: blockers of GSK3A enzyme activity – biochemical, luminescence, cell-free homogeneous, HTS, primary screen (AID 2650); conditions: GSK-3 alpha kinase, ADP-Glo luminescence, 60 min; at 10 µM; active compounds read high;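 also: GST-tagged GSK-3 alpha with peptide substrate and 25 µM ATP; 0% = DMSO neutral wells and 100% = GW8510 positive control wells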
Sequence (P49840 whole entry, looked up): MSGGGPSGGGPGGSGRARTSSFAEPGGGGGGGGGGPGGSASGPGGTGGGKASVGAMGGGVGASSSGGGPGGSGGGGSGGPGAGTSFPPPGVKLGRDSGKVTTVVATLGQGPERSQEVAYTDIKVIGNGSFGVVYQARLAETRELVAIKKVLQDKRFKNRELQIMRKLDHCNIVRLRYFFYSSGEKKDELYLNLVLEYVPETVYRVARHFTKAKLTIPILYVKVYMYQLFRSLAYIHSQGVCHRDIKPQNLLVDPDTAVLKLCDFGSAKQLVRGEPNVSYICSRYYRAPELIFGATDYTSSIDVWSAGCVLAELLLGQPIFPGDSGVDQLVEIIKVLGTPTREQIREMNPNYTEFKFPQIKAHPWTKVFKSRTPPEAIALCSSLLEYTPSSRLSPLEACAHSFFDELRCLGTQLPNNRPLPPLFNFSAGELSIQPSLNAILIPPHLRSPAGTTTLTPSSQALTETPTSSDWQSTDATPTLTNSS

Q: `O=c1cc(C(F)(F)F)[nH]c(=O)n1C1CCCCC1` was tested. Which inhibition did it give?
A: The inhibition was -7.78%.

Q: For `CC(C)c1nc(SCC(=O)NC(=O)NC(C)(C)C)n[nH]1`, which inhibition is on record?
A: The inhibition was -2.13%.

Q: Which inhibition does the source give for `CN1C(=O)[C@H]2[C@@H](C3CC3)N3C(=O)CN(Cc4ccccc4)C(=O)[C@@]3(C)[C@H]2C1=O` here?
A: The inhibition was -0.57%.

Q: How did the inhibition turn out when `COC(=O)[C@]1(Cc2ccccc2)N[C@H](CN(C)S(=O)(=O)c2ccc(F)cc2)[C@@H]2C(=O)N(Cc3ccccc3)C(=O)[C@@H]21` was run?
A: The inhibition was -4.02%.

Q: Which inhibition does the source give for `CC(C)(C)c1nc(NCC2CCCO2)c2nnn(Cc3ccccc3)c2n1` (stereo not given) here?
A: Its inhibition is -0.49%.

Q: With `COc1cccc(CNC(=O)C2CCCN(c3ncnc4c3nc3n4CCCCC3)C2)c1` (stereo not given) as the compound, how does the inhibition read?
A: The inhibition was 0.554%.

Q: How did the inhibition turn out when `CCCN1C2=C(C(=O)CCC2)C(c2ccc(O)c(Br)c2)C2=C1CCCC2=O` was run?
A: Its inhibition is 0.35%.

Q: For `Cc1cc2cc3c(cc2nc1SCC(=O)Nc1c(C)cccc1C)CCC3`, which inhibition is on record?
A: The inhibition was -3.92%.

Q: Which inhibition does the source give for `O=C(OCC(=O)N1CCOCC1)c1ccc(N2CCOCC2)c([N+](=O)[O-])c1` here?
A: Its inhibition is 1.5%.

Q: How did the inhibition turn out when `Cc1ccc(NC(=O)CN(C)C(=O)c2ccc(Cl)c(S(=O)(=O)NCc3ccco3)c2)cc1` was run?
A: The inhibition was -2.08%.

Q: Which inhibition does the source give for `CCn1c(Cc2ccc(OC)cc2)nnc1SCC(=O)Nc1ccc(N2CCOCC2)cc1` here?
A: Its inhibition is -0.587%.

Q: For `O=C(NCc1cccs1)c1ccc(CS(=O)Cc2ccccc2Cl)o1` (stereo not given), which inhibition is on record?
A: Its inhibition is 2.9%.

Q: For `Cc1cccc(C)c1NC(=O)CS(=O)CC(=O)N1CCN(c2ccccc2)CC1` (stereo not given), which inhibition is on record?
A: The inhibition was -1.33%.

Q: `O=C(NCc1nnc(SCC(=O)N2CCC(Cc3ccccc3)CC2)o1)c1ccco1` was tested. Which inhibition did it give?
A: The inhibition was -0.692%.

Q: With `CC(=O)c1cccc(OCC(=O)OCC(=O)Nc2cc(S(=O)(=O)N3CCCCC3)ccc2C)c1` as the compound, how does the inhibition read?
A: Its inhibition is 2.43%.

Q: Which inhibition does the source give for `O=C(Nc1ccccc1-c1nnn(CC(=O)N2CCCc3ccccc32)n1)c1cccc(Cl)c1` here?
A: Its inhibition is -2.04%.

Q: `Cc1noc(C)c1NC(=O)Nc1cccc2c1O[C@H](CN(C)C(=O)Nc1ccccc1)[C@@H](C)CN([C@H](C)CO)C2=O` was tested. Which inhibition did it give?
A: Its inhibition is -4.19%.

Q: With `C/C(=N\NC(=O)Cc1ccccc1[N+](=O)[O-])c1cccnc1` as the compound, how does the inhibition read?
A: Its inhibition is -3.03%.

Q: With `CN(C)Cc1c(O)ccc2c(=O)c(-c3ccccc3Cl)coc12` as the compound, how does the inhibition read?
A: Its inhibition is 0.391%.

Q: How did the inhibition turn out when `CC(C)C[C@@H](COc1ccccc1)N1CCN(CC(C)C)CCC1=O` was run?
A: Its inhibition is -0.599%.

Q: How did the inhibition turn out when `CC1CC1C(=O)OCC(=O)Nc1cccc(F)c1` (stereo not given) was run?
A: Its inhibition is -2.53%.

Q: Which inhibition does the source give for `Cc1ccc(N2C(=O)CC(N3CCSCC3)C2=O)c(C)c1` (stereo not given) here?
A: Its inhibition is -1.07%.

Q: Which inhibition does the source give for `O=C(OCC1O[C@@H](OC(=O)c2cc(O)c(O)c(O)c2)[C@@H](OC(=O)c2cc(O)c(O)c(O)c2)[C@@H](OC(=O)c2cc(O)c(O)c(O)c2)[C@@H]1OC(=O)c1cc(O)c(O)c(O)c1)c1cc(O)c(O)c(O)c1` (stereo not given in full) here?
A: Its inhibition is 57.5% (active).

Q: `CC(C)CCNC(=O)c1ccc2c(Cl)c3c(nc2c1)CCC3` was tested. Which inhibition did it give?
A: The inhibition was 1.16%.

Q: With `COCCNc1nc(N)c([N+](=O)[O-])c(NCCO)n1` as the compound, how does the inhibition read?
A: Its inhibition is 53.1% (active).

Q: For `Nc1nc(NCCCN2CCOCC2)nc(Nc2ccccc2)c1[N+](=O)[O-]`, which inhibition is on record?
A: The inhibition was 90.9% (active).

Q: Which inhibition does the source give for `CCCCOC(=O)Nc1sc2nc(C)cc(C)c2c1-n1cccc1` here?
A: Its inhibition is 3.59%.

Q: With `CSCc1cc(N(C)C)nc(SCc2ccc(Cl)cc2Cl)n1` as the compound, how does the inhibition read?
A: Its inhibition is -5.57%.

Q: With `CC(=O)c1cnc(SCC(=O)O)nc1C` as the compound, how does the inhibition read?
A: The inhibition was -1.4%.

Q: For `C=CCC[C@H](Cc1ccc(F)cc1)C(=O)OC[C@@H](NC(=O)[C@@H](CC=C)CC(=O)N[C@H](CO)Cc1ccccc1)C(C)(C)C`, which inhibition is on record?
A: Its inhibition is -1.79%.

Q: Which inhibition does the source give for `OCCC1CN(Cc2ccccc2-c2ccco2)CCN1Cc1ccsc1` (stereo not given) here?
A: Its inhibition is -0.178%.

Q: With `COc1ccc(S(=O)(=O)N2CCN(C(C)C(=O)Nc3ccc(C(C)C)cc3)CC2)cc1` (stereo not given) as the compound, how does the inhibition read?
A: Its inhibition is 1.33%.

Q: How did the inhibition turn out when `CC(C)NC(=O)NNc1c(Cl)cncc1Cl` was run?
A: The inhibition was 2.22%.

Q: With `CCOc1ccc(S(=O)(=O)NCCC(=O)NCC(C)(C)N2CCOCC2)cc1` as the compound, how does the inhibition read?
A: Its inhibition is -4.12%.

Q: With `OCCCNc1nc(-c2ccccc2)c2cc(Cl)ccc2n1` as the compound, how does the inhibition read?
A: Its inhibition is 1.49%.

Q: Which inhibition does the source give for `CCOc1ccc(-c2noc(CCC(=O)NC3CCCC3)n2)cc1OC` here?
A: The inhibition was -2.18%.

Q: With `C=CCNc1nc(N)c([N+](=O)[O-])c(NC2CCCCC2)n1` as the compound, how does the inhibition read?
A: The inhibition was 0.434%.

Q: `O=C(CN(C(=O)c1nsc(Cl)c1Cl)c1cccc(F)c1)NC1CCCC1` was tested. Which inhibition did it give?
A: Its inhibition is -1.81%.

Q: With `CCCCCN(C(=O)NC(=O)Nc1ccccc1OC)S(C)(=O)=O` as the compound, how does the inhibition read?
A: Its inhibition is -0.679%.

Q: For `O=C(c1ccncc1)N1CCN(S(=O)(=O)c2cc(C(F)(F)F)cc(C(F)(F)F)c2)CC1`, which inhibition is on record?
A: Its inhibition is -4.58%.

Q: With `c1ccc(-n2nc3ccccc3n2)cc1` as the compound, how does the inhibition read?
A: Its inhibition is -1.52%.

Q: For `O=C(c1ccc(CS(=O)(=O)c2ccccc2)o1)N1CCN(c2ccccc2)CC1`, which inhibition is on record?
A: The inhibition was -1.56%.

Q: For `CC(C)n1cnc2c(NCc3ccccc3)cc(N[C@@H](CO)Cc3ccccc3)cc21`, which inhibition is on record?
A: Its inhibition is -3.52%.

Q: `CC1=C(C(=O)OC2CCCCC2)C(c2ccccc2F)NC(=O)N1` (stereo not given) was tested. Which inhibition did it give?
A: Its inhibition is -2.54%.

Q: With `FC(F)(F)COc1nc(N2CCCCC2)nc(N2CCNCC2)n1` as the compound, how does the inhibition read?
A: The inhibition was -3.54%.

Q: With `Cc1cccn2c(=O)nc(SCC(=O)NCc3ccccc3Cl)nc12` as the compound, how does the inhibition read?
A: Its inhibition is -2.07%.

Q: For `Cc1cc(C)nc(SC2CCCCC2NS(=O)(=O)c2ccc(Cl)cc2)n1` (stereo not given), which inhibition is on record?
A: The inhibition was -2.34%.

Q: For `CCN(CC)CCOC(=O)c1ccc(NC(=O)CNC(=O)c2ccccc2)cc1`, which inhibition is on record?
A: Its inhibition is -1.2%.

Q: Which inhibition does the source give for `C=CCNC(=O)C1CC=CCC1C(=O)O` (stereo not given) here?
A: The inhibition was 3.88%.

Q: With `CC(C(=O)N1CCOCC1)N1c2cccc3cccc(c23)S1(=O)=O` (stereo not given) as the compound, how does the inhibition read?
A: Its inhibition is 3.12%.

Q: How did the inhibition turn out when `Cc1c(C(=O)Nc2cccc(S(=O)(=O)N3CCOCC3)c2)oc2ccccc12` was run?
A: Its inhibition is -2.02%.

Q: How did the inhibition turn out when `COc1ccccc1NC(=O)CCSc1nnc(-c2ccc(O)cc2)o1` was run?
A: Its inhibition is 61% (active).

Q: `O=C(O)C1CCCN(CCC=C(c2ccccc2)c2ccccc2)C1` (stereo not given) was tested. Which inhibition did it give?
A: Its inhibition is -1.79%.

Q: For `CC[C@H](C)C(=O)N[C@H]1CCCN1C(=O)/C=C/c1ccccc1`, which inhibition is on record?
A: Its inhibition is -0.364%.

Q: How did the inhibition turn out when `COc1ccc(N=Nc2c(-c3ccc(OC)cc3)[nH]oc2=O)cc1` was run?
A: The inhibition was -3.99%.
